Luc counter – Counterscreen for Luciferase (Kinase-Glo TM) Inhibition | 200,000 tested, 0.28% active | Luciferin 4-monooxygenase (Photuris pensylvanica), Q27757 | Kinase-Glo luciferase, ATP luminescence, 8 min | Potency, µM (titrated, usually from 38.3 µM), inactives show at the highest dose activity change, negative = inhibition, hits mostly inhibitors; further: on the % scale 0 is the no-effect control and ±100 the full control effect; nearly all actives have a fitted effect of over 60% in size
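Compound is pinned into ATP-containing buffer (10 uM ATP, imidazole pH 7.2, 7 mM MgCl2). Kinase-Glo luciferase reagent is then added. Light output is recorded following an 8-min room-temperature incubation.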
FLuc counter – qHTS profiling assay for firefly luciferase inhibitor/activator using purifed enzyme and Km concentrations of substrates (counterscreen for miR-21 project); Luciferin 4-monooxygenase (Photinus pyralis), P08659; purified FLuc, Km substrates, luminescence inhibition; Potency, µM (titrated, usually from 57.5 µM), for inactives: at the highest dose activity change, negative = inhibition, hits mostly inhibitors; 360,000 tested, 6.9% active; AID 588342, 2011;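 further: plate controls were vehicle for no effect and reference inhibitor for full effect; nearly all actives have a fitted effect of over 55% in size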
Target sequence (P08659 whole entry, looked up): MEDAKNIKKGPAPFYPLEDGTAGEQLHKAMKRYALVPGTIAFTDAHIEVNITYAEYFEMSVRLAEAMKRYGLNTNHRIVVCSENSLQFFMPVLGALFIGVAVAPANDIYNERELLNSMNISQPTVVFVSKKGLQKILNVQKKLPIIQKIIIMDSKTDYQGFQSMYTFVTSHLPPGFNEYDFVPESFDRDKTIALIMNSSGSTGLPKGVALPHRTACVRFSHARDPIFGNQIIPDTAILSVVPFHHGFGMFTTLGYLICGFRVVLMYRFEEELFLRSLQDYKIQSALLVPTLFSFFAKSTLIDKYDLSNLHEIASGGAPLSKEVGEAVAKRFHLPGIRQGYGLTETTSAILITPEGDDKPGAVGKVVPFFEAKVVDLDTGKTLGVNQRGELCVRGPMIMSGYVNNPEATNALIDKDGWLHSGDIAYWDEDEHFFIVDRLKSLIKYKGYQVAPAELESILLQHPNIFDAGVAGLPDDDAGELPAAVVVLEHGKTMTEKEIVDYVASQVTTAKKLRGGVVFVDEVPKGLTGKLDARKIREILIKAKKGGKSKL
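Purified P. pyralis luciferase, 10 nM final, with Km-level 10 uM D-luciferin and 10 uM ATP in 50 mM Tris acetate pH 7.5, 10 mM Mg acetate, 0.01% Tween-20, 0.05% BSA; 6-point qHTS titration about 60 µM downward; luminescence read.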
ELG1 genotoxic – qHTS screen for small molecules that induce genotoxicity in human embryonic kidney (HEK293T) cells expressing luciferase-tagged ELG1; Potency, µM (highest dose often 46 µM), for the others: at the top dose activity change, positive = activation, actives largely listed as activators; HEK293T ELG1-luciferase reporter, luminescence, 16 h; 330,000 tested, 1.3% active; further: % of control where 0% means no effect; nearly all actives have a fitted effect of over 60% in size
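Genotoxicity was scored as increased ELG1-luciferase reporter signal, measured by ONE-Glo luminescence (30 min, room temperature). Compound or vehicle exposure of the HEK293T reporter cells lasted 16 hr at 37°C.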
Rab9 promoter act – qHTS Assay for Rab9 Promoter Activators. Huh7 Rab9 promoter-luciferase reporter, luminescence, 24 h. 320,000 tested, 2.8% active. Potency, µM (titrated, usually from 9.22 µM), without a hit: at the highest dose activation, negative = inhibition, most hits filed as activators; further: % of control where 0% means no effect; nearly all actives have a fitted effect of over 60% in size
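Huh7 cells stably carrying a Rab9 promoter-luciferase reporter, 1500 cells per well in OP-MEM I with 10% FBS, treated with compound 24 hours at 37C. Luciferase activity read by luminescence after 10 minutes with Amplite reagent.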
NPC1 prom act – qHTS Assay for NPC1 Promoter Activators | Huh7 NPC1 promoter luciferase reporter, 24 h | Potency, µM (titrated, usually from 9.22 µM), without a hit: top-dose activation, usual class: activators | 320,000 tested, 2.4% active; further: % of control where 0% means no effect; nearly all actives have a fitted effect of over 60% in size
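Luminescence read-out of NPC1 promoter-driven luciferase in stably transfected Huh7 cells; compounds delivered in DMSO and left 24 h at 37C, 5% CO2, qHTS titration format.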
SMN2 splice enh – qHTS Assay for Enhancers of SMN2 Splice Variant Expression. 210,000 tested, 2.8% active. AID 1458, 2008. HEK293 SMN2-luciferase splicing reporter, luminescence, 30-36 h. Potency, µM (series often up to 46.1 µM), without a hit: at the top dose activity change, positive = activation, most hits filed as activators; further: % of control where 0% means no effect; nearly all actives have a fitted effect of over 55% in size
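HEK293 cells carry an SMN2 […]–luciferase reporter in which exon 7 inclusion puts luciferase in frame. Cells were plated 10-12 h before compound addition, then incubated 30-36 h at 37C. ONE-Glo luminescence was read; sodium butyrate at 4.5 mM final served as control.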
* marks the source's active call; other numbers are inactive results; u = inconclusive; x = no result given; [ ] = another dose, or the depositor's remark. In the library only some 7.4% were active in any assay of this set; here they are far more common. The call rests on the fitted dose curve; in most records, active means well fitted curve in the direction sought with a large enough effect; inconclusive means small, poorly fitted or top-dose-only effect, or another doubt; inactive means no such curve, though single readings can be large; an effect the other way counts as inactive or inconclusive. Potency means the concentration at half of the fitted maximal effect.

SMILES	Luc counter	FLuc counter	ELG1 genotoxic	Rab9 promoter act	NPC1 prom act	SMN2 splice enh
CCN(CC)CCCNc1ncnc2c1cnn2-c1ccc(C)c(C)c1	x	15.1µM*	x	x	x	x
COc1ccccc1-c1ccc(SCc2ccc(C)cc2)nn1	-5.8%	15.1µM*	9.2%	8.8%	5.5%	-2.4%
CC(C)(C)c1ccc(-c2n[nH]c(=S)n2/N=C/c2ccncc2)cc1	7.2%	10.7µM*	2.0%	25.2%	11.9%	19.1%
Cc1cccc(NC(=S)NC(=O)/C=C/c2ccccc2)n1	-0.5%	-1.8%	5.2%	2.51µM*	u	12.4%
O=[N+]([O-])c1ccc(/C=N/Nc2nc(NCc3ccccc3)nc(N3CCOCC3)n2)cc1	-4.9%	-0.4%	-0.3%	-2.7%	0.2%	0.5%
CC(=O)Nc1cc(C(=O)OCC(=O)c2ccc(Cl)cc2Cl)ccc1C	-2.3%	2.39µM*	-1.4%	2.1%	-2.6%	-6.6%
Cc1ccc(-c2nc3ccccc3[nH]2)cc1NC(=S)NC(=O)c1ccccc1Br	-2.0%	5.36µM*	-0.5%	1.8%	-3.7%	-52.9%
O=C(Nc1nc2cc3c(cc2s1)OCCO3)c1cccs1	x	0.213µM*	0.411µM*	0.112µM*	u	x
COc1ccc(N=Cc2c(O)c3ccccc3n2C(C)=O)cc1	x	1.07µM*	12.9%	u	u	x
O=C(COC(=O)c1cc(Br)ccc1O)Nc1ccc2c(c1)OCO2	x	-10.1%	1.3%	-3.2%	-0.2%	x
CC(=O)c1sc(NC(=O)c2ccccc2F)nc1C	10µM*	4.78µM*	2.91µM*	0.447µM*	1.41µM*	3.16µM*
Cc1ccc(NC(=O)CCc2c(C)nn(-c3ccc(N4CCCCC4)nn3)c2C)cc1C	x	12µM*	11.8%[9.26 µM]	u	u	x
Cc1ccc(NC(=O)/C=C/C(=O)O)c([N+](=O)[O-])c1	3.2%	-7.7%	-0.6%	-4.1%	-1.8%	-10.3%
CC1CCC(NC(=O)Cn2ncc3ccccc32)CC1 (configuration not stated)	0.8%	u	10.3µM*	u	u	u
CCOc1ccccc1-c1noc(CSc2nnc(-c3ccncc3)n2-c2ccc(F)cc2)n1	x	-10.4%	x	x	x	-0.3%
COc1cccc(NC(=O)c2oc3ccc(S(=O)(=O)N4CCC5(CC4)OCCO5)cc3c2C)c1	x	0.6%	x	x	x	x
COc1cccc(N2CC(NC(=O)c3ccc4c(c3)OCO4)CC2=O)c1 (configuration not stated)	x	-5.8%	x	x	x	x
C=CCn1c(SCC(=O)NCC)nnc1-c1cc2c(s1)CCC(CC)C2 (configuration not stated)	8.3%	12µM*	u	22.2%	5.0%	u
COc1ccc(/C=C2/CCOC2=O)cc1	1.0%	-18.0%	1.9%	-3.3%	5.6%	-2.7%
Cc1c(NC(=O)c2sc3ccccc3c2Cl)cccc1-c1nc2ccccc2o1	x	0.8%	x	x	x	11.0%
CC1=NN(c2ccccc2)C(=O)/C1=C/c1cc2cc(C)ccc2nc1N1CCCCC1	-1.9%	u	10.4%	u	u	u
NCCCCC(NC(CCc1ccccc1)C(=O)O)C(=O)N1CCCC1C(=O)O (configuration not stated)	-0.4%	x	x	x	x	-4.9%
Cn1c(=O)n(C)c2cc(NS(=O)(=O)c3ccc(Cl)cc3)c(NCc3ccccc3)cc21	x	15.1µM*	x	x	x	7.1%
O=C(O)c1ccc(CSc2nnc(-c3ccc(Cl)cc3)o2)cc1	x	16.9µM*	8.5%	-1.0%	-3.6%	x
C=CCNc1ncnc2c1cnn2-c1ccc(Cl)cc1	-1.7%	0.849µM*	1.84µM*	1.12µM*	0.891µM*	2.82µM*
SMILES	Luc counter	FLuc counter	ELG1 genotoxic	Rab9 promoter act	NPC1 prom act	SMN2 splice enh
COc1cccc(/C=C2\CCC(C3CCCC3)C2=O)c1 (configuration not stated)	x	1.69µM*	u	u	u	x
C=CCn1c(=O)c(C(=O)Nc2ccccc2S(N)(=O)=O)c(O)c2ccccc21	-1.0%	u	u	3.16µM*	2.51µM*	x
O=C(O)Cc1cccnc1	-4.1%[7.66 µM]	x	x	x	x	0.2%[9.22 µM]
O=C(NCCc1c[nH]c2ccccc12)c1ccc(Cl)cc1	x	10.7µM*	u	2.82µM*	1.78µM*	x
COc1cccc(Nc2nnc(SCN3C(=O)c4ccccc4C3=O)s2)c1	5.0%	4.8%	9.5%	-1.3%	0.7%	27.8%
COc1c(Cl)cccc1-c1cn2ccccc2n1	x	0.536µM*	4.11µM*	1.26µM*	0.794µM*	x
CCc1ccc(NC(=O)CCC(=O)Nc2nnc(C(F)(F)F)s2)cc1	x	26.9µM*	9.4%	0.4%	20.6%	x
CCn1nc(-c2ccccc2)c(-c2ccccc2)c(C(=O)Nc2nc(C)c(C(C)=O)s2)c1=O	x	u	x	x	x	-7.0%
NS(=O)(=O)c1ccc(N=Nc2cc3ccccc3c(C(=O)O)c2O)cc1	-2.6%[7.66 µM]	x	x	x	x	-2.8%[9.22 µM]
COc1ccc(Nc2nc3ccccc3n3cnnc23)cc1Cl	x	u	11.7%	4.4%	-0.6%	x
O=C(NC(Cc1ccccc1)c1nc2ccccc2[nH]1)c1cccc([N+](=O)[O-])c1 (configuration not stated)	x	-17.7%	-3.0%	-3.3%	9.9%	x
CC(C)(C)c1ccc(OC(=O)c2ccccc2)cc1	x	2.39µM*	9.1%	-3.2%	-12.5%	x
COc1ccc(C(=O)Nc2cccc(/C(C)=N/NC(=O)c3ccc([N+](=O)[O-])c(C)c3)c2)cc1OC	-2.0%	u	-11.7%	-2.9%	1.4%	11.6%
CCC/C(=N/NC(=O)c1ccc2c(c1)OCO2)c1cccs1	-12.5%	16.9µM*	12.7%	u	13.2%	20µM*
COC(=O)c1ccccc1NC(=O)Nc1ncccc1C	3.1%	-0.7%	0.4%	-7.4%	-2.6%	2.5%
COc1ncnc2sc(-c3ccccc3)cc12	10µM*	12µM*	u	3.16µM*	u	u
Cc1ccc(OCc2nc(-c3ccc(C(=O)N4CCN(c5cc(Cl)ccc5C)CC4)cc3)oc2C)cc1	x	3.0%	x	x	x	-3.1%
O=C(NCCCO)c1ccc2[nH]c3ccccc3c2c1	-0.9%	23.9µM*	11.3%	1.2%	1.4%	12.1%
Cc1ccc(Cn2cc(/C=N/Nc3ccc([N+](=O)[O-])cn3)c3ccccc32)cc1	-1.2%	4.9%	0.6%	-3.4%	-4.9%	-45.5%
Cc1sc2c(c1C)CN(C(C)(C)C)CN2C(=O)c1ccccc1	-2.2%	u	u	u	u	u
COc1ccc(NC(=O)c2cn(-c3ccccc3)nc2-c2cc3ccccc3o2)cc1	-4.3%	8.49µM*	-6.5%	15.2%	10.1%	-4.9%
CCOC(=O)c1c(NC(=S)Nc2ccc(Cl)cc2)sc(C)c1C	19.0%	2.8%	5.2%	-0.4%	1.5%	5.9%

High-throughput results from PubChem BioAssay.
